Source: PMC4336329 (PLoS ONE, 2015)
In all, about 310,000 compounds went through this assay and about 14,000 (4.5%) showed an effect of 50% or more. The effect is printed as a negative number. The sample as a whole holds a higher share of strong results than the screen did.

biological target: human ether-à-go-go-related gene (hERG) potassium channel (human, UniProt Q12809); assay: primary screen, population patch clamp on CHO cells stably expressing hERG; higher = less effect of the substance
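Further: peak tail current of the secondary pulse compared with the same well before compound.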

human ether-à-go-go-related gene (hERG) potassium channel, sequence (Q12809 whole entry, looked up): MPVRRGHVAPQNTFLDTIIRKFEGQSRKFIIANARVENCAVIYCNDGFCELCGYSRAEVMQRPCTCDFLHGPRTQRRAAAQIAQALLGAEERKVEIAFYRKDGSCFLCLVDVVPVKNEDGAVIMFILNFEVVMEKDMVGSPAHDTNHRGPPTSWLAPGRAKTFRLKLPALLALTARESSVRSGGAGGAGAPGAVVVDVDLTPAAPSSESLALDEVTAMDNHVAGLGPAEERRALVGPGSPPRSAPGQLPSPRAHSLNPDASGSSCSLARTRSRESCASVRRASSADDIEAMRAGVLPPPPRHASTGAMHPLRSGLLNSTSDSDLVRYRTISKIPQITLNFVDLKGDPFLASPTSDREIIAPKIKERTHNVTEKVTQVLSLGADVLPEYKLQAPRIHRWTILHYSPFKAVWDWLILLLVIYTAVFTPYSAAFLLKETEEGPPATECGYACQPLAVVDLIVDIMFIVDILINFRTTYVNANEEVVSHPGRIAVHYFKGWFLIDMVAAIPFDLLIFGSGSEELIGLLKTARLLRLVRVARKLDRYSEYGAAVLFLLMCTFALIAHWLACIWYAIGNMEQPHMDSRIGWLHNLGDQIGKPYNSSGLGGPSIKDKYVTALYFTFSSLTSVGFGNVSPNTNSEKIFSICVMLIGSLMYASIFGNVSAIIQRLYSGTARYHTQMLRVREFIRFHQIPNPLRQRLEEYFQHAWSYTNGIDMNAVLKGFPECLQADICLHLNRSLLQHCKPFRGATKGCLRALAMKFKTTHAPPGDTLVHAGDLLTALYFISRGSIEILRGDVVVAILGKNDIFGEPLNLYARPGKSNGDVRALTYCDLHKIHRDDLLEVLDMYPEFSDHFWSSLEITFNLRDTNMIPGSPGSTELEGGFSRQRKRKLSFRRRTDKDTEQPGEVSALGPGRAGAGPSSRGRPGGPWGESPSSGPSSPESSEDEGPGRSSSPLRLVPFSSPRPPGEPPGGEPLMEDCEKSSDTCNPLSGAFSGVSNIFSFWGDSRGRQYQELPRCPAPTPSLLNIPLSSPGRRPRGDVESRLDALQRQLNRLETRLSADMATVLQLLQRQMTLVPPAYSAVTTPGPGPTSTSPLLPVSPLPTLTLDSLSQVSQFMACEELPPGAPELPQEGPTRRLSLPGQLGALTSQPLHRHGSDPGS

| SMILES | hERG current change (%, negative = inhibition) at 10uM [%] |
| --- | --- |
| O=C(C(Cl)Cl)N1CCN(Cc2ccccc2)CC1 | -4.72 |
| Cc1ccc(-c2nn3c(C)nnc3c3ccccc23)cc1S(=O)(=O)NCc1ccccc1 | -29.5 |
| CSCCC(NC(=O)c1ccc(Cl)cc1Cl)C(=O)NNC(=O)c1csc(N2CCOCC2)n1 (stereo not drawn) | -56.8 |
| CSc1nnc(CNS(=O)(=O)c2ccc(F)cc2)n1C | 19.7 |
| CCCCCCN1CCN(c2ccc(Cl)cc2)CC1 | -66.9 |
| COc1ccc(NC(=O)CN2CCC(C(=O)c3ccc(C)cc3)CC2)c(OC)c1 | -29.8 |
| O=C(Cn1cc2c(n1)CCCCC2)NCc1ccccn1 | -2.69 |
| C=CCNC(=O)CN1CCC(O)(c2ccccc2)CC1 | 4.87 |
| Cc1cc[n+](CC(=O)c2ccccc2)c2ccccc12.[Br-] | -8.1 |
| CCN(CC)CCCN(Cc1cc2cc3c(cc2[nH]c1=O)OCO3)C(=S)NCc1ccco1 | -38.2 |
| CCOc1ccc2[nH]c(=O)c(CN(Cc3cccnc3)C(=O)Nc3ccccc3OC)cc2c1 | -6.63 |
| CCC/C=C1/CCCOC(C(=O)NCc2cc(C)n(C)n2)(C(F)(F)F)C1 (stereo not drawn) | 5.48 |
| CCC(c1nnnn1Cc1ccco1)N(Cc1cc2cc(OC)ccc2[nH]c1=O)C1CCCCC1 (stereo not drawn) | -6.37 |
| COc1ccc(/C=N/NC(=O)c2ccc(C)cc2)cc1CN1CCN(c2ccc(F)cc2)CC1 | -69.8 |
| COc1cccc(CN2CCN(Cc3cccn3-c3cccnc3)CC2CCO)c1 (stereo not drawn) | -71.4 |
| COCCCn1c(C(=O)NCCN2CCOCC2)cc2c(=O)n3cccc(C)c3nc21 | -9.21 |
| Cn1c(CS(=O)Cc2c(Cl)cccc2Cl)nnc1SCc1c(Cl)cccc1Cl (stereo not drawn) | -45.1 |
| Cc1oc(-c2cccc(Cl)c2)nc1CN1CCCC(C(=O)NCCCN2CCOCC2)C1 (stereo not drawn) | -28.1 |
| CCCCc1cc(=O)oc2cc(C)cc(OC(C)C(=O)NCc3cccnc3)c12 (stereo not drawn) | -19.7 |
| COc1ccc(C(=O)c2ccccc2Cl)cc1 | -34.5 |
| CCOc1cc(CNc2ccc3c(c2)OCCO3)cc(Br)c1OCC(N)=O | -17.6 |
| Cc1ccc(NC(=O)CSc2nnc(CNC(=O)c3ccccc3F)o2)cc1 | 2.03 |
| CCOC(=O)C1(CCc2ccccc2)CCN(C2CCSCC2)CC1 | -76.3 |
| COc1ccc(Cn2c(C)nc([N+](=O)[O-])c2SCC(=O)O)cc1[N+](=O)[O-] | 16.5 |
